Inconclusive results are not listed. Active and inactive are the calls of the source. Unless noted, the call rests on the fitted dose curve; in most records, active means well fitted curve in the direction sought with a large enough effect; inconclusive means small, poorly fitted or top-dose-only effect, or another doubt; inactive means no such curve, though single readings can be large; an effect the other way counts as inactive or inconclusive.

The target of assay [1] is Transient receptor potential cation channel subfamily V member 1 (Homo sapiens) (UniProt Q8NER1). Put plainly: HTS Assay for Compounds that Act as Enhancers of the Vanilloid Receptor 1 (AID 488979). Further: 0% is about no effect. The gist of the method:
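Calcium influx kinetics via Fluo-8 (480/520 nm) in TRPV1-expressing cells, 2000/well cultured overnight at 35.5C. Compound-alone read 3 min (agonist phase), followed by EC20 capsaicin challenge for 2 min (enhancer phase).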

The target of assay [2] is Thyrotropin receptor (Homo sapiens) (UniProt P16473). Put plainly: qHTS Assay for Antagonists of the Thyroid Stimulating Hormone Receptor (AID 488980). Further: series mostly up to about 58 µM; 0% is about no effect. An outline of the steps:
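TSHR-transfected HEK293 cells (2000/well) in HEPES-buffered HBSS with 70 uM RO 20-1724 were stimulated with 4 nM TSH (EC80, final) in the presence of compound. cAMP was measured by HTRF competition after lysis and 30 min at RT.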

Assay [3] addresses D(1A) dopamine receptor (Homo sapiens) (UniProt P21728). In words: HTS Assay for Allosteric Agonists of the Human D1 Dopamine Receptor: Primary Screen for Agonists (AID 488981). Further: 0% is about no effect. An outline of the steps:
(§1)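 Calcium flux in an inducible, force-coupled HEK293 Trex D1 line (overnight at 30 C): agonist mode is the 180 s kinetic read after compound; potentiator mode is the following 180 s read after dopamine at EC20.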

The target is the same in assay [4]. In words: HTS Assay for Allosteric Agonists of the Human D1 Dopamine Receptor: Primary Screen for Potentiators (AID 488982). Further: potency means the concentration at half of the fitted maximal effect. An outline of the steps:
as §1

Assay [5] has the same target. Put plainly: HTS Assay for Allosteric Agonists of the Human D1 Dopamine Receptor: Primary Screen for Antagonists (AID 488983).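 Further: calcium flux response to an EC80 dopamine challenge measured with no-wash dye; on the % scale 0 is the no-effect control and ±100 the full control effect; nearly all actives have a fitted effect of over 65% in size.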 An outline of the steps:
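Calcium-flux read-out in inducible HEK293 T-REx cells expressing D1, dye-loaded 30–90 min at room temperature. Kinetic reads: 180 s after compound (agonist phase), then 180 s after an EC80 dopamine challenge.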

The target of assay [6] is ATPase family AAA domain-containing protein 5 (Homo sapiens) (UniProt Q96QE3). In words: Validation screen for small molecules that inhibit ELG1-dependent DNA repair in human embryonic kidney (HEK293T) cells expressing luciferase-tagged ELG1 (AID 493107).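 Further: series mostly up to about 46 µM; on the % scale 0 is the no-effect control and ±100 the full control effect; inhibitors lower the ELG1-luciferase luminescence signal; nearly all actives have a fitted effect of over 70% in size.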 An outline of the steps:
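Luciferase read-out, ONE-Glo, 30 min at room temperature, follows 16 h co-exposure at 37 C of compound and the DNA-damaging agent 5-fluorouridine. Cells: HEK293T with ELG1-luciferase fusion, 2,000 per well, DMSO as vehicle.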

Assay [7] is described as follows: Nrf2 qHTS screen for inhibitors: Validation (AID 493153; active means well fitted inhibition curve with a large enough effect in the main read-out, with a control signal flat, not every such curve was filed as active). The following applies: Potency: luciferase luminescence; viability change: measured here: cytotoxicity max response. The gist of the method: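 Concentration-response on A549 ARE_Fluc reporter cells exposed 18-24 h at 37 C, 5% CO2. Cytotoxicity read first by CellTiter-Fluor fluorescence (Ex 405/Em 525), then Nrf2 inhibition by BugLite luminescence after 15 min.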

The nature of assay [8]: qHTS for Inhibitors of Cell Surface uPA Generation: Validation Assay (AID 493164).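 Further: RAW 264.7 macrophage cells exposed to compound for 18 h; 0% is about no effect.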 The gist of the method: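 ATP-Lite luminescence read-out: ATP remains high when uPA activity-dependent LF translocation into the cytoplasm is blocked. RAW 264.7 cells, 18 h compound exposure at 37 C; 7-point titration, 2.45 nM to 38.3 uM final.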
Assay [9] deals with Galactokinase (Homo sapiens) (UniProt P51570). Put plainly: qHTS Validation Assay for Inhibitors of Human Galactokinase (GALK) (AID 493189). Further: 0% is about no effect. The gist of the method: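 GALK (5 nM) with 35 uM ATP and 100 uM galactose in HEPES pH 8.0 with MgCl2, NaCl, DTT and BSA. Reaction ran 1 h at room temperature. Residual ATP read by Kinase-Glo Plus luminescence.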
Assay [10] is described as follows: Validation screen for small molecules that induce DNA re-replication in SW480 colon adenocarcinoma cells (AID 504364). Further: 0% is about no effect. The gist of the method: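 Image-based DNA content read-out: Hoechst stain 40 min, total nuclear fluorescence intensity (ex 405 nm, em 500-530 nm) after 48 h compound exposure of 250 SW480 cells/well at 37 C, 5% CO2, versus DMSO vehicle.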
Assay [11] has as its target Phosphoglycerate kinase, glycosomal (Trypanosoma brucei brucei) (UniProt P07378). Put plainly: qHTS Validation Assay to Find Inhibitors of Phosphoglycerate Kinase (AID 504547).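 Further: control wells lack PGK and mark full inhibition.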 An outline of the steps: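 Luminescence end-point (Kinase-Glo Plus, 10 min) after a 60 min room-temperature coupled reaction. GAPDH at 100nM final supplies 1,3-BPG to PGK. Buffer: 100mM TEA pH 7.6, 5mM MgCl2, 0.01% Tween-20. Wells lacking PGK served as controls.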

In assay [12] the target is phosphoglycerate mutase (Leishmania major) (UniProt Q4Q090). In words: qHTS Validation Assay to Find Inhibitors of Phosphoglycerate Mutase (AID 504548). Further: series mostly up to about 58 µM; on the % scale 0 is the no-effect control and ±100 the full control effect. The settings on record: Potency: inhibition qHTS. An outline of the steps: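 Luminescent end-point read-out via Kinase-GloPlus after a 10-minute development. Reaction: 1.25nM Leishmania major PGAM with substrate and compound, 45 minutes at room temperature in TEA buffer (pH 7.6) with MgCl2 and Tween-20.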

Assay [13] concerns the target Ubiquitin carboxyl-terminal hydrolase 1 (Homo sapiens) (UniProt O94782). In words: Inhibitors of USP1/UAF1: Pilot qHTS (AID 504865).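 Further: rhodamine fluorescence freed from ubiquitin-rhodamine substrate followed over time; top concentration of the series differs between compounds; on the % scale 0 is the no-effect control and ±100 the full control effect; nearly all actives have a fitted effect of over 35% in size.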 An outline of the steps:
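USP1/UAF1 complex at 1 nM preincubated 15 min at room temperature with compound, then Ub-Rho substrate added at 150 nM final. Fluorescence (480/540 nm) read kinetically in 50 mM HEPES pH 7.8, 0.5 mM EDTA, 1 mM TCEP, 0.1 mg/ml BSA, 0.01% Tween-20.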

The nature of assay [14]: qHTS for Inhibitors of ATXN expression: Validation (AID 588378). Further: series mostly up to about 57 µM; on the % scale 0 is the no-effect control and ±100 the full control effect; nearly all actives have a fitted effect of over 75% in size. The gist of the method: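 HEK293 cells carrying ATXN2-firefly luciferase reporter, treated with compound 24 h at 37 °C. Viability read first by CellTiter-Fluor (405/525 nm), then reporter expression by Bright-Glo luminescence; controls were a known ATXN2 expression inhibitor and a luciferase inhibitor.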
The target of assay [15] is Thyrotropin-releasing hormone receptor (Homo sapiens) (UniProt P34981). Put plainly: qHTS for Small Molecule Agonists and Allosteric Enhancers of Human TRH Receptor: Validation Screen for Agonists (AID 493127;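 active means calcium activation more than 3 SD above the typical response in the agonist read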;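 further: intracellular calcium rise by fluo-8 fluorescence before TRH EC20 addition; 0% is about no effect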). The following applies: TRH receptor agonist cell assay; at 2 µM; stronger effect = higher value. An outline of the steps: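 Compound-evoked intracellular calcium release in fluo-8-loaded TRHR cells, read kinetically on FDSS (Ex 480/Em 530, 1 s/cycle) after 23 nL pintool transfer. Agonist phase preceded 10 nM TRH EC20 addition.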

Assay [16] addresses Peptidyl-prolyl cis-trans isomerase NIMA-interacting 1 (Homo sapiens) (UniProt Q13526). In words: qHTS Validation Assay to Find Inhibitors of Pin1 (AID 504536; active means well fitted inhibition curve with a large enough effect in the polarisation, with a control signal flat, not every such curve was filed as active; the % refers to the polarisation;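 further: 0% = full Pin1 enzyme wells and -100% = no-enzyme wells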). An outline of the steps:
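Fluorescence polarization competition: compounds (titration) displace HiFluor-488-labeled Pin1-1b peptide from Pin1 (0.3 uM final) in pH 7.5 HEPES buffer with DTT, 10 min at room temperature; %Activity normalized to no-enzyme wells, curves fitted.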

Assay [17] can be described thus: qHTS for Inhibitors of ATXN expression: Validation of Cytotoxic Assay (AID 588349). Further: potency means the concentration at half of the fitted maximal effect. The gist of the method: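 Cytotoxicity counter-screen: ATP-based luminescent viability (CellTiter Glo) after 72 hr exposure of HEK293 cells to a compound titration at 37 degrees C.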
The nature of assay [18]: Validation screen for small molecules that induce genotoxicity in human embryonic kidney (HEK293T) cells expressing luciferase-tagged ELG1 (AID 493106). Further: 0% is about no effect. The gist of the method:
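ELG1-luciferase reporter readout (ONE-Glo, 30 min, room temperature) after 16 hr compound treatment at 37 °C of HEK293T cells at 2,000 per well. Rising luminescence flags genotoxic stress.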

Sequence of Thyrotropin-releasing hormone receptor (Homo sapiens) (P34981 whole entry, looked up): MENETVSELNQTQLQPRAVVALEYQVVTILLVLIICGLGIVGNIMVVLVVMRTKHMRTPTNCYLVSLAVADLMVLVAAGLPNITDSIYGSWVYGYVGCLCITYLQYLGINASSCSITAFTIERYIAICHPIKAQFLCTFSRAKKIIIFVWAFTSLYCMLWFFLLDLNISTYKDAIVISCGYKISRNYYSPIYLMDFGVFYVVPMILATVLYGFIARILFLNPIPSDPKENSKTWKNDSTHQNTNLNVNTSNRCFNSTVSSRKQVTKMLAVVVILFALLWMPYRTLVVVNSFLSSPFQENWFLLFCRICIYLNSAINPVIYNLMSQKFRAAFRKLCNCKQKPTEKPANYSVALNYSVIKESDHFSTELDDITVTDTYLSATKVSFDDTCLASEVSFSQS
Sequence of Peptidyl-prolyl cis-trans isomerase NIMA-interacting 1 (Homo sapiens) (Q13526 whole entry, looked up): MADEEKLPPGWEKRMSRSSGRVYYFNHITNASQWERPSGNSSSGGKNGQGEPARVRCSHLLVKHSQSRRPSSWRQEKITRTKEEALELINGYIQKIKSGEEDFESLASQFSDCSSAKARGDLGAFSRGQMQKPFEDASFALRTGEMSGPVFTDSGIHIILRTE
Sequence of phosphoglycerate mutase (Leishmania major) (Q4Q090 1-553): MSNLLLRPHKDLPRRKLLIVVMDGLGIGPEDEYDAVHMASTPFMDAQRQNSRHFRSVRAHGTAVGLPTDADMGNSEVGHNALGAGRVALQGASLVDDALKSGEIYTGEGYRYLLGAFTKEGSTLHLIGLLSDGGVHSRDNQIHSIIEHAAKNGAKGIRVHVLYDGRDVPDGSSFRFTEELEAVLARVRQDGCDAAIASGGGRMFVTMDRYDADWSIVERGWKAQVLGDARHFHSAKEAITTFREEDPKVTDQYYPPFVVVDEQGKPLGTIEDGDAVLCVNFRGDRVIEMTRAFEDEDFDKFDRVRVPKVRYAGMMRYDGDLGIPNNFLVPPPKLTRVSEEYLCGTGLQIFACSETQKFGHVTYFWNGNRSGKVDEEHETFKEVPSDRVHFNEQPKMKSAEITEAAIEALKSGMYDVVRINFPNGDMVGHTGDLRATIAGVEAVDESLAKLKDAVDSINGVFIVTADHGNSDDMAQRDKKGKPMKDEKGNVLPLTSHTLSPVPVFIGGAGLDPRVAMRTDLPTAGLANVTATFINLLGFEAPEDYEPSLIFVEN
Sequence of Transient receptor potential cation channel subfamily V member 1 (Homo sapiens) (Q8NER1 whole entry, looked up): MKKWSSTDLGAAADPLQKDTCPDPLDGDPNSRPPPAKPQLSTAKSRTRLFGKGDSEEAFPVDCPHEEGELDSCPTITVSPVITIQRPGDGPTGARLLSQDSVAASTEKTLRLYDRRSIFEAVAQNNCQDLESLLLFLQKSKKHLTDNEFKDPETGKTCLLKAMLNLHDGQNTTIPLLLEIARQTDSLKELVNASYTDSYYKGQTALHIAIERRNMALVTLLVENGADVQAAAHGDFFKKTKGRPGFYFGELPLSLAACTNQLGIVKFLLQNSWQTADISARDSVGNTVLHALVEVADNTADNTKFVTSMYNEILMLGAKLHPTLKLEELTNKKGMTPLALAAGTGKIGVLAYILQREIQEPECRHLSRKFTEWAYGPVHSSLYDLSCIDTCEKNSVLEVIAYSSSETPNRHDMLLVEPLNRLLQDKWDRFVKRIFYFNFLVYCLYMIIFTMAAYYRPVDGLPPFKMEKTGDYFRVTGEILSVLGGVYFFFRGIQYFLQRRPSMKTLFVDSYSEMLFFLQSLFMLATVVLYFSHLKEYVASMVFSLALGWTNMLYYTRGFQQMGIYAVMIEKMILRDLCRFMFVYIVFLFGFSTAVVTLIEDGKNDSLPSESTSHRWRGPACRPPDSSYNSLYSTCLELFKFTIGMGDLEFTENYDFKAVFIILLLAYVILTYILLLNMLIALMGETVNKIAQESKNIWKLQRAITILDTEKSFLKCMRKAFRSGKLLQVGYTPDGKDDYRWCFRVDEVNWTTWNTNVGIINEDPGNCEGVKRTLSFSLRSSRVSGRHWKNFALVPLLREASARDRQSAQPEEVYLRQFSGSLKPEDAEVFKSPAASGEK
Sequence of Ubiquitin carboxyl-terminal hydrolase 1 (Homo sapiens) (O94782 whole entry, looked up): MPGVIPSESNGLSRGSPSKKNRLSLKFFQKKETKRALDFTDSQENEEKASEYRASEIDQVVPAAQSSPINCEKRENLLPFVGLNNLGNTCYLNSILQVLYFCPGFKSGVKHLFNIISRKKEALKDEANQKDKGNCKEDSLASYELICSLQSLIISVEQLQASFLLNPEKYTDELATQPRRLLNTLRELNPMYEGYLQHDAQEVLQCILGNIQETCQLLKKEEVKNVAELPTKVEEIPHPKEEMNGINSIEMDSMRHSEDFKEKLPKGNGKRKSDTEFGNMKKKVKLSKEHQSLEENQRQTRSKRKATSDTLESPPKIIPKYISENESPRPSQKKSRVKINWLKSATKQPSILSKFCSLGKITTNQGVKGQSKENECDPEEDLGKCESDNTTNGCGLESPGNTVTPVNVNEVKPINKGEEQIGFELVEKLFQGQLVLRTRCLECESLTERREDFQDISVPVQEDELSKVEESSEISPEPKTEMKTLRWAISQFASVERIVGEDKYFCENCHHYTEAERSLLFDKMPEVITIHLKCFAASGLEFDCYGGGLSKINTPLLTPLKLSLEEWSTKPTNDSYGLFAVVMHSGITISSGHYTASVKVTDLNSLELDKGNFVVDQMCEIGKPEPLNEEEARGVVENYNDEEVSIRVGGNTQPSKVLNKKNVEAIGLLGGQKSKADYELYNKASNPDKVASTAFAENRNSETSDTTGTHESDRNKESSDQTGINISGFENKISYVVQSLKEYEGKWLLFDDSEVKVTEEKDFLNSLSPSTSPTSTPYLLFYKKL
Sequence of Phosphoglycerate kinase, glycosomal (Trypanosoma brucei brucei) (P07378 whole entry, looked up): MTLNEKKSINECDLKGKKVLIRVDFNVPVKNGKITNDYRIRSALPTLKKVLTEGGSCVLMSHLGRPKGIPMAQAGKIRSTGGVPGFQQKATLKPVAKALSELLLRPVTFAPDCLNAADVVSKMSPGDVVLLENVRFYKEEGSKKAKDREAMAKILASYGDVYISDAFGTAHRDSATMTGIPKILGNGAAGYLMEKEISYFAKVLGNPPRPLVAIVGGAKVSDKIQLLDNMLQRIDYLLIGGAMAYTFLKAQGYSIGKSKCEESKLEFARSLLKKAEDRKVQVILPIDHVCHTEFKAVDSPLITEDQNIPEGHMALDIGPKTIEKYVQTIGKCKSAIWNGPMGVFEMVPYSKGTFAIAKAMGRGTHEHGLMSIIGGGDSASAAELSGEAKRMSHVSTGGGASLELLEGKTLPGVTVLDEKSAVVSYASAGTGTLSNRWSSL
Sequence of ATPase family AAA domain-containing protein 5 (Homo sapiens) (Q96QE3 whole entry, looked up, the tested form may be a part): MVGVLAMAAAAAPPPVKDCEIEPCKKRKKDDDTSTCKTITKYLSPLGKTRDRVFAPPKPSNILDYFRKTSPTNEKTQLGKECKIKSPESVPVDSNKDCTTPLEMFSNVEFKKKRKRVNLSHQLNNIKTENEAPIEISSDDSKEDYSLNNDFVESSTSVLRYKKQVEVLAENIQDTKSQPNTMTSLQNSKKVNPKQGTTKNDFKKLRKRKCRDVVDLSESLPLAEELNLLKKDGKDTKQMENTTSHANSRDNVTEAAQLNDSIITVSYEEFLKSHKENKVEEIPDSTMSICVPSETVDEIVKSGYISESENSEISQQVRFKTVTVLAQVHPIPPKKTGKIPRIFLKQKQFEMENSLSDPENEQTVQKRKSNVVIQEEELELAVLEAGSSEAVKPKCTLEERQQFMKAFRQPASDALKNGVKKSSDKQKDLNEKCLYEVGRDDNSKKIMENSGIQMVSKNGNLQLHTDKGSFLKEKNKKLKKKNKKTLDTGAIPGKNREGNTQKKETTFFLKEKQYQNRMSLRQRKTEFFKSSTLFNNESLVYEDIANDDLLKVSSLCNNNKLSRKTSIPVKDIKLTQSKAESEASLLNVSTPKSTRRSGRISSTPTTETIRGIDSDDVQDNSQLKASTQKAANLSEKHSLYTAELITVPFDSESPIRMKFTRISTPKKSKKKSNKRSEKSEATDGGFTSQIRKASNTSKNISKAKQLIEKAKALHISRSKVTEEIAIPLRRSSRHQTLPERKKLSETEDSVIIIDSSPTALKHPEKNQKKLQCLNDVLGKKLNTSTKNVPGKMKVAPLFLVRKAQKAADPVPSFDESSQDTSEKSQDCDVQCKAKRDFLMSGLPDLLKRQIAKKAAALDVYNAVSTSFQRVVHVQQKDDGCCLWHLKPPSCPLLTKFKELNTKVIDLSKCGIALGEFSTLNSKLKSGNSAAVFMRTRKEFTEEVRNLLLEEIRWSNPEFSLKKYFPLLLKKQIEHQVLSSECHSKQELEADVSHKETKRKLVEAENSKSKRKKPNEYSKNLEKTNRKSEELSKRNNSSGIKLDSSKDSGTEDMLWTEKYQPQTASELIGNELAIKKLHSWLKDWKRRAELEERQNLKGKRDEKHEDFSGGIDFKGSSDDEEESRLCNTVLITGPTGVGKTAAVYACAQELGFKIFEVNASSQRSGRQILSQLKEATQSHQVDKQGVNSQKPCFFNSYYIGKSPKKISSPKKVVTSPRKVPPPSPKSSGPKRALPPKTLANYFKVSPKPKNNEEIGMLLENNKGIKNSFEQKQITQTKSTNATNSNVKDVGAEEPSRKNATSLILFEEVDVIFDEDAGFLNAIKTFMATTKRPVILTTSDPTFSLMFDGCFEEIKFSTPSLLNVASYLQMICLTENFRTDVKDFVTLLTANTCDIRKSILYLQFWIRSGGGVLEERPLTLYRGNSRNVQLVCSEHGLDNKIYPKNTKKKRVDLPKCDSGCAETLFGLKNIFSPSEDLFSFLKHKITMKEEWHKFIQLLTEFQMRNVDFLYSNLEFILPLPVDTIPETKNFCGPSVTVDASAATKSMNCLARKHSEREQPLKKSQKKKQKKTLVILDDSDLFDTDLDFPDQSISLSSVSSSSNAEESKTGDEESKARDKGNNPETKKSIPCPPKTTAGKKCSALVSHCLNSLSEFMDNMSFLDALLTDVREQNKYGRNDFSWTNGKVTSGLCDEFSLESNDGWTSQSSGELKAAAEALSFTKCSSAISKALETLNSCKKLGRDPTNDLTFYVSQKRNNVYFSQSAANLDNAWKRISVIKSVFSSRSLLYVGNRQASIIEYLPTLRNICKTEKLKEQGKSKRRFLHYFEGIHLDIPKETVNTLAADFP

On to `CC(N)(Cc1ccc(O)cc1)C(=O)O` (configuration not stated), for which the outcome in [1], in assay [2] and in [8] was inactive. Besides, the Potency entry in assay [3], in [4], in assay [5], in assay [6], in [7] and in assay [9] was “inactive” throughout. The Potency result in [10], in assay [11], in assay [12], in [13] and in assay [14] was “inactive” in each case. The viability change in [7] was found to be 11.6%.

Regarding `CCCCCC(O)CCCC(=O)O` (configuration not stated), the result in [1] and in assay [2] was inactive. Besides, the Potency entry in assay [3], in assay [4], in assay [5], in assay [7], in [9] and in assay [10] was “inactive” in each case. Besides, the Potency result in assay [16], in assay [11], in [12], in assay [13], in assay [17] and in assay [14] was “inactive” throughout. In addition, in assay [15], the activation was -0.375% (inactive). Further, the viability change in assay [7] was found to be 0.592%.

As to `CCCc1c(-c2ccc(O)cc2)nn(-c2ccc(O)cc2)c1-c1ccc(O)cc1`, the result in assay [1], in assay [2] and in [8] was inactive. Besides, the Potency result in [3], in assay [4], in [18], in assay [6], in assay [7] and in [9] was “inactive” each time. The Potency entry in assay [10], in assay [16], in assay [11], in [12] and in assay [13] was “inactive” in each case. In assay [15], the activation was 2.12% (inactive). Besides, the viability change in [7] is -5.33%.

Turning to `CCCCS(=N)(=O)CC[C@H](N)C(=O)O` (some centres not stated), the outcome in assay [1], in assay [2] and in [8] was inactive. The Potency entry in assay [3], in [4], in [5], in [7], in [9] and in assay [10] was “inactive” in each case. Further, the Potency entry in assay [16], in [11], in [12], in [13], in assay [17] and in assay [14] was “inactive” throughout. The activation in assay [15] is -2.62% (inactive). Further, the viability change in assay [7] was determined as 0.751%.

As for `CC#CCOC(=O)c1c(C)nc2sc3c(c2c1N)CCC(O)C3` (configuration not stated), the result in [1] and in assay [2] was inactive. Moreover, the Potency result in [3], in assay [4], in assay [5], in [9], in assay [10] and in [16] was “inactive” throughout. Also, the Potency entry in assay [11], in [12], in assay [13], in assay [17] and in assay [14] was “inactive” in each case. In assay [15], the activation was 0.438% (inactive).

With `CC[C@@H]1Cc2cc(O)ccc2C2=C1c1ccc(O)cc1C[C@H]2CC`, the outcome in assay [1] and in assay [2] was inactive. In addition, the Potency entry in assay [3], in assay [18], in assay [7], in assay [9], in assay [16] and in assay [11] was “inactive” in each case. The Potency result in assay [12] and in [13] was “inactive” in each case. The Potency in [4] was 2.59 µM (active); in assay [17] it was 22.4 µM (active). In addition, in assay [15], the activation was 6.69% (inactive). In assay [7], the viability change came out at 1.92%.

Turning to `C=CCN1CCc2cc(O)c(O)cc2C(c2ccccc2)C1` (configuration not stated), the outcome in assay [1], in assay [2] and in assay [8] was inactive. Besides, the Potency entry in assay [3], in assay [4], in assay [6], in [7], in assay [9] and in [10] was “inactive” throughout. For the same compound, the Potency entry in [16], in assay [11], in [12] and in assay [13] was “inactive” in each case. For the same compound, the activation in [15] was 1.38% (inactive). Besides, the viability change in [7] is -2.64%.

Values taken from PubChem BioAssay (NCATS).
